Pf growth 96h: P. falciparum growth inhibition at 96 hour, primary screen for plastid delayed-death inhibitors. Potency, µM (top dose mostly 28.7 µM), most hits filed as inhibitors. P. falciparum luciferase reporter growth, 96 h. AID 504834. 320,000 tested, 6.9% active
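96 h incubation, 37 C, 5% CO2, of luciferase-reporter P. falciparum-infected RBCs (2% hematocrit, 0.05% parasitemia final) with test compounds; endpoint luminescence.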
Pf growth 48h: P. falciparum growth inhibition at 48 hours (one generation); Potency, µM (doses to about 28.7 µM), usual class: inhibitors; 310,000 tested, 5.9% active; P. falciparum luciferase growth in erythrocytes, 48 h; AID 504832
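First compound was added to culture medium, then infected red cells at 0.1% parasitemia and 2% hematocrit (final). After incubation at 37 C under 5% CO2, luciferase detection reagent was dispensed and light output recorded.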
HCV inh: HCV inhibition; Huh7.5.1 HCVcc-Cre infection, luciferase reporter, 44 h; 340,000 tested, 3.4% active; AID 651820; Potency, µM (series often up to 41.8 µM), most hits filed as inhibitors
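HCVcc-Cre virus at an moi near 0.5 was added right after compound to cells cultured 4 h from seeding (1,000 cells/well). Luciferase activity was determined 44 h later, 15 min after substrate addition at RT.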
HCMV inh: blocks human cytomegalovirus replication; HFF cells, HCMV-luciferase reporter, 72 h; stronger effect = lower value; 410,000 tested, 4.5% active; AID 1259415; activity change, negative = inhibition, % at 57.5 µM; in the data active = activity change below about -60%; inconclusive = no clear call, values can overlap the other calls; inactive = above about -39%
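Luciferase read-out from HCMV-luciferase-infected HFFs (MOI 1 PFU/cell) 72 h post infection at 37C; compounds added after 16 h cell attachment; activity normalized between buffer-only basal and Salinomycin (10uM) inhibitor controls.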
Hits are given with their value; - = inactive; ? = inconclusive; . = no result given; ! = not confirmed by another sample. A selection: hits, their analogues and other compounds. The true share with any hit is near 13%. Unless noted, calls follow the shape of the dose curve; as a rule, active = well fitted inhibition curve with a large enough effect; inconclusive = small, poorly fitted or top-dose-only effect, or another doubt; inactive = no such curve, though single readings can be large or run the other way.

SMILES	Pf growth 96h	Pf growth 48h	HCV inh	HCMV inh
C#CCOCCOCCOCCNc1nc(N2CCN(C(=O)Cn3cc(CCO)nn3)CC2)nc(N2CCN(C(=O)Cn3cc(CC(C)O)nn3)CC2)n1 (centres undefined)	.	.	-	-
Nc1cc(S(=O)(=O)Nc2ccccc2Cl)ccc1N1CCCCC1	.	.	6.3µM	?
CN1CCN(C(=O)/C(=C/c2cn(S(=O)(=O)N(C)C)c3ccccc23)NC(=O)c2ccccc2)CC1	12µM	?	-	-
Cc1nc2ccccc2c(=O)n1/N=C/c1ccc(O)c(O)c1O	-	-	-	-
CCn1nc(C)c2c(-c3ccccc3)cc(=O)n(C(C)C(=O)NCCC(C)C)c21 (centres undefined)	.	.	.	-
COc1ccc(NC(=O)c2ncoc2-c2ccco2)cc1Cl	.	.	.	-
COc1ccccc1CNCc1cc(Br)ccc1OC	?	12µM	?	-
Cc1cc(C)c2c(CC(=O)NCc3ccco3)coc2c1	1µM	-	-	-
COc1cc(OC)cc(-c2n[nH]c(=S)n2-c2cc(OC)ccc2OC)c1	.	.	-	-
COc1ccc(C(=O)N2CCc3cc(OC)c(OC)cc3C2c2ccc(OC)c(OC)c2)cc1OC (centres undefined)	6.6µM	13µM	-	-
COc1ccc(-c2c(-c3cc(OC)cc(OC)c3)n(C)c3ccc(-c4ccc5cc[nH]c5c4)cc23)cc1	.	.	?	-
CNc1ccccc1C(C)(C)c1cc(-c2ccco2)n[nH]1	-	?	-	-
COc1ccc(CNC(=O)C(OC(C)=O)c2ccccn2)cc1 (centres undefined)	15µM	-	-	-
COC(=O)c1cc(-c2ccc(C)cc2)c2c(=O)n(C)c(=O)n(C)c2n1	.	.	.	-
Cn1nnnc1Sc1ncnc2scc(Br)c12	.	.	.	-97
Cc1ccc(C)c(Nc2nn3c(=O)c4ccc(C(=O)NCCC5=CCCCC5)cc4nc3s2)c1	.	.	.	-
CC1(C(=O)NS(=O)(=O)c2ccccc2C(F)(F)F)CCN1C(=O)CCC1CCCC1 (centres undefined)	.	.	.	-
Cc1ccc(S(=O)(=O)N2CCC(=O)N(C(COCc3ccc(C(F)(F)F)cc3)Cc3ccccc3)CC2)cc1 (centres undefined)	7.4µM	?	?	-
O=C(NCCc1ccccc1)C1(c2ccccc2)CCCC1	13µM	-	-	-
CCC1=Nc2cc(C(=O)NCc3ccc(C)cc3)ccc2Sc2ccc(C)cc21	.	.	.	-
Cc1ccc(C)c(S(=O)(=O)N2CCN(C(=O)CCCc3c[nH]c4ccccc34)CC2)c1	?	15µM	?	?
O=C(CCc1nc(-c2ccccc2F)no1)Nc1cccnc1	-	-	-	-
CCOC(=O)C1C(C(=O)NN)C1C(=O)Nc1ccccc1 (centres undefined)	-	13µM	-	-
CCc1ccc(NC(=O)C(=O)NCCc2sc3nc(-c4ccc(OC)cc4)nn3c2C)cc1	.	.	.	-64
Cc1ccccc1NC(=O)CSc1c(C(C)C)cnc2c1c(=O)n(C)c(=O)n2C	.	.	.	-
SMILES	Pf growth 96h	Pf growth 48h	HCV inh	HCMV inh
CC1(C)CC(=O)C2=C(C1)OC(N)=C(C#N)C2c1ccccc1OC(=O)N1CCOCC1 (centres undefined)	5.9µM	-	-	-
COc1ccc(/C=C2/N=C(SCC(=O)Nc3cc(C)on3)N(c3ccccc3)C2=O)cc1	-	-	-	-
CCOC(=O)c1c(-c2ccccc2)csc1NC(=O)c1cc(-c2ccc(Cl)cc2)on1	.	.	.	-
COc1ccc(CN2C(=O)c3cccc4cccc(c34)C2=O)cc1	-	?	-	-
O=C(Nc1ccc2ccccc2c1)c1ccccc1O	?	-	?	-99.2
Cn1cccc1C(=O)OCC(=O)NC1CCS(=O)(=O)C1 (centres undefined)	-	1.5µM	-	-
NC(=O)c1c(NC(=O)Cc2cccs2)sc2c1CCC2	-	-	?	-
Cc1ccc(S(=O)(=O)N2CCN(S(=O)(=O)c3ccccc3)C2)cc1	-	.	.	-
CCOC(=O)C1CCCN(C(=O)c2ccc(NC(=O)CC3SC(N4CCCC4)=NC3=O)cc2)C1 (centres undefined)	?	10µM	-	-
CCc1ccccc1NC(=O)C(CC)Sc1ncnc2c1sc1ccccc12 (centres undefined)	.	.	.	-
Cc1ccc(CNC(=O)Cn2c(=O)ccc3cc(S(=O)(=O)N4CCC(C)CC4)ccc32)cc1	.	.	.	-
O=C(CSc1ccsc1[N+](=O)[O-])N1CCN(c2ccccn2)CC1	?	?	-	-67.8
Cc1nn(-c2ccccc2)c2c1P(=O)(O)/C(=C1\N(C)c3ccccc3C1(C)C)C=N2	8.3µM	2.1µM	?	-
COC(=O)c1[nH]c2ccccc2c1NC(=O)CN1CCN(c2cccc(OC)c2)C(C)C1 (centres undefined)	.	9.3µM	?	-103
O=[N+]([O-])c1ccc(N/N=C2\CC3CC=CC23)c([N+](=O)[O-])c1 (centres undefined)	-	-	11µM	-
CC(C)C(=O)NC(c1ccc(N(C)C)cc1)c1c(O)ccc2ccccc12 (centres undefined)	?	?	?	-
Cc1nnc(-c2ccccc2)c(=O)n1/N=C/c1c(O)ccc2ccccc12	4.15µM	?	?	-98.7
COc1ccc(C2Nc3ccccc3C(=O)N2Cc2ccco2)cc1COc1ccccc1F (centres undefined)	4.1µM	.	?	-
COc1ccc(CNC(=O)c2cc(C3CC3)nc3c2cnn3C(C)C)cc1OC	?	-	?	-
CC(=O)C1=C(C)NC(SCC(=O)c2ccc(F)cc2)=C(C#N)C1c1ccco1 (centres undefined)	?	.	?	-
CCOC(=O)CCS(=O)(=O)c1nc(-c2ccccc2)cc(C(F)(F)F)n1	.	-	10µM	.
C[C@@H]1O[C@@H](O[C@H]2C[C@@H](O)[C@]3(CO)[C@H]4[C@H](O)C[C@]5(C)[C@@H](C6COC(=O)C6)CC[C@]5(O)[C@@H]4CC[C@]3(O)C2)[C@H](O)[C@H](O)[C@H]1O (some centres undefined)	-	-	1µM!	-97
COc1cc2c(cc1OC)C(c1ccccc1)N(C(=O)CCl)CC2 (centres undefined)	?	?	-	-99
Cc1cc(C)c2c(N)c3ccccc3nc2n1	-	14.7µM	?	-108.4
O=C(c1ccc(CSc2nc3ccncc3[nH]2)cc1)N1CCN(c2cccc(Cl)c2)CC1	?	?	7.9µM	-90
SMILES	Pf growth 96h	Pf growth 48h	HCV inh	HCMV inh
O=c1ccc(S(=O)(=O)N2CCCC2)cn1Cc1ccc(Cl)cc1Cl	?	?	6.3µM	-
O=C(Nc1cccc(C(F)(F)F)c1)C1CCCN(S(=O)(=O)c2cccc3nsnc23)C1 (centres undefined)	.	.	.	-
CCCNC(=O)C1CCN(S(=O)(=O)c2ccc(Br)cc2)CC1	-	4.7µM	?	-
Cc1nn(C)c(C)c1/C=C(/C(=O)C(C)(C)C)n1cncn1	-	-	-	-98
Cc1ccc2nc(CN3CCN(C(=O)Nc4ccc(C)c(F)c4)CC3)oc2c1	.	.	.	-
CC(=O)c1c(C(C)=O)c(C)n(Cc2ccccc2)c1C	.	-	-	-
COCCOC(=O)c1c(NC(=O)CN2CCCc3ccccc32)sc(C(N)=O)c1C	10µM	?	-	-
Cc1ccc(CN(C(=O)COc2ccc(Cl)cc2Cl)C2CCS(=O)(=O)C2)o1 (centres undefined)	.	.	.	-
